The results in this text go back to the supplement of paper PMC6555819.

Common to all, as to assay: PBM binding z-score (relative to random genomic background probes); higher = stronger binding; sequences stand for … in GC…GCGATTGACAGCGTAGAATGAAGG
Test [1] deals with FXR:RXRa (NR concentration 270 nM, RXRa partner concentration 90 nM). In a few lines: (§1)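 Custom Agilent 4×180K protein-binding microarrays carried double-stranded probes, each with a 34-nt variable region. These regions held direct-repeat seeds, single-nucleotide variants, half-site ablations and random human genomic background sequences. Ligand-free nuclear receptor dimers were incubated on the arrays for 1 h, antibodies against each partner (one per run) detected binding, and scanned fluorescence was regression-normalized. Binding z-scores take the random background probes as reference.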

Test [2] relates to LXRa:RXRa (NR concentration 270 nM, RXRa partner concentration 90 nM). In short, it runs like this:
as §1

The test system of test [3] is LXRa homodimer (NR concentration 270 nM). In a few lines:
as §1

For test [4], the system named is LXRb:RXRa (NR concentration 270 nM, RXRa partner concentration 90 nM). In short, it runs like this:
as §1

In test [5] the test system is LXRb homodimer (NR concentration 270 nM). In short, it runs like this:
as §1

The test system of test [6] is PPARa:RXRa (NR concentration 270 nM, RXRa partner concentration 90 nM). In short, it runs like this: as §1
The test system of test [7] is PPARg:RXRa (NR concentration 180 nM, RXRa partner concentration 90 nM). In a few lines:
as §1

Test [8] relates to PPARg:RXRa 270nM:90nM, anti-RXR (NR concentration 270 nM, RXRa partner concentration 90 nM). In short, it runs like this: as §1
Test [9] has as its system PPARg:RXRa 30nM:10nM, anti-RXR (NR concentration 30 nM, RXRa partner concentration 10 nM). In a few lines:
as §1

For test [10], the system named is PPARg:RXRa 90nM:30nM, anti-RXR (NR concentration 90 nM, RXRa partner concentration 30 nM). In short, it runs like this:
as §1

Test [11] relates to PPARg:RXRa DBDmut IVT, anti-RXR (DBD mutation: RXRa K156A/R161A, NR concentration 270 nM, RXRa partner concentration 90 nM). In a few lines:
as §1

Test [12] concerns PPARg:RXRa IVT, anti-PPARg (NR concentration 270 nM, RXRa partner concentration 90 nM). In short, it runs like this:
as §1

Test [13] relates to PPARg DBDmut:RXRa IVT, anti-PPARg (DBD mutation: PPARg1 K132A/R137A, NR concentration 270 nM, RXRa partner concentration 90 nM). In short, it runs like this:
as §1

In test [14] the test system is PPARg DBDmut IVT, anti-PPARg (DBD mutation: PPARg1 K132A/R137A, NR concentration 270 nM). In short, it runs like this: as §1
For test [15], the system named is PPARg homodimer (NR concentration 180 nM). In short, it runs like this:
as §1

Test [16] relates to PXR:RXRa (NR concentration 270 nM, RXRa partner concentration 90 nM). In a few lines:
as §1

Test [17] deals with PXR homodimer (NR concentration 270 nM). In a few lines: as §1
Test [18] relates to RARa:RXR (NR concentration 270 nM, RXRa partner concentration 90 nM). In short, it runs like this:
as §1

The test system of test [19] is RARa homodimer (NR concentration 270 nM). In a few lines:
as §1

Test [20] has as its system RARb:RXRa (NR concentration 270 nM, RXRa partner concentration 90 nM). In a few lines: as §1

As for GCATATAGGTAATACAGGGTGAAAGTCCGATTGT, the PBM binding z-score in [1] was 0.317; in test [2], 0.746; in test [3], -0.223; in test [4], 0.369; in [5] it was -0.0682; in test [6], 1.92. For the same sequence, the PBM binding z-score is 1.44 in test [7]; 1.47 in [8]; 0.819 in test [9]; 0.965 in test [10]; 4.15 in test [11]; 3.22 in test [12]. The PBM binding z-score in test [13] worked out at 1.15; in test [14], 0.404; in test [15] it was 1.08; in test [16], 0.411; in test [17] it was 0.164; in [18], 1.35. The PBM binding z-score in test [19] is 0.52; in [20], 0.281.
On to CCTACCAGGCCAATCTGGGTCACTCAAGGCTTGA, for which the PBM binding z-score was 1.15 in test [1]; 1.52 in test [2]; 0.0755 in [3]; 1.01 in test [4]; -0.051 in [5]; 2.92 in test [6]. Further, the PBM binding z-score is 2.3 in [7]; 2.4 in test [8]; -0.0148 in test [9]; 1.57 in test [10]; 3.85 in [11]; 5.15 in [12]. Further, the PBM binding z-score in test [13] is -0.114; in [14] it was -1.08; in test [15], 1.37; in test [16], 1.39; in [17] it was 0.0886; in test [18], 1.66. For the same sequence, the PBM binding z-score worked out at 0.203 in test [19] and 1.71 in test [20].
Consider TCTAGTTGGTCACGGAGGTCGCACACGACGGGTA, for which the PBM binding z-score is 0.941 in [1]; 1.09 in test [2]; -0.0222 in [3]; 1.04 in test [4]; 0.0566 in test [5]; 2.04 in test [6]. Moreover, the PBM binding z-score in test [7] worked out at 1.61; in [8], 2.28; in test [9], 2.83; in test [10], 2.43; in test [11], 2.12; in test [12] it was 2.88. The PBM binding z-score was 0.487 in test [13]; 0.825 in test [14]; 1.19 in test [15]; 1.79 in test [16]; -0.0843 in [17]; 1.63 in test [18]. In addition, the PBM binding z-score turned out to be 0.349 in test [19] and 2.47 in [20].
Take CCTAGCAGGCCAATCTGGGACACTCAAGGCTTGA: the PBM binding z-score in test [1] was 0.127; in test [2], -0.43; in test [3], -0.779; in test [4], -1.13; in [5], -0.814; in test [6] it was -0.0365. Besides, the PBM binding z-score in test [7] was 0.255; in test [8] it was -0.496; in test [9], -0.884; in test [10], -0.673; in test [11] it was 3.13; in test [12], 2.73. The PBM binding z-score was -0.765 in test [13]; -0.94 in test [14]; -0.694 in test [15]; -0.828 in [16]; -0.916 in [17]; -0.753 in test [18]. For the same sequence, the PBM binding z-score in test [19] is -0.862; in test [20], 0.0896.
With ACTTACGGGTCAACGAGGTTTTAGCACGCGTATA, the PBM binding z-score is 6.78 in test [1]; 4.29 in test [2]; 0.188 in test [3]; 3.9 in test [4]; 0.561 in test [5]; 5.92 in test [6]. Further, the PBM binding z-score in test [7] worked out at 5.23; in [8], 4.84; in test [9], 1.94; in [10] it was 3.95; in test [11], 3.23; in test [12] it was 3.96. The PBM binding z-score in [13] is 0.283; in [14], 0.441; in [15] it was 2.07; in test [16], 4.02; in test [17], -0.016; in [18] it was 4.35. Besides, the PBM binding z-score came to 0.666 in test [19] and 4.07 in test [20].
Regarding TCTTATAGATCAGCAGGTTAAGAAAGCTGGCCAA, the PBM binding z-score is 0.0686 in [1]; 0.24 in test [2]; -0.273 in [3]; 0.335 in test [4]; -0.379 in test [5]; 0.481 in [6]. The PBM binding z-score in test [7] was -0.154; in test [8], 1.43; in test [9] it was 2.63; in test [10] it was 2.09; in test [11] it was 1.67; in [12], 0.0176. The PBM binding z-score in [13] was 0.00144; in test [14], -0.0268; in test [15], 0.0461; in test [16] it was 0.161; in test [17] it was -0.509; in test [18] it was 0.109. The PBM binding z-score in test [19] was -0.091; in test [20], 0.115.
